This is a sample that favours compounds with a hit; in the whole collection about 6% have one here.
D1 antagonist – antagonists of human D1 dopamine receptor. HEK293 TREx D1 cells, calcium flux, dopamine EC80; stronger effect = lower value. activity change, negative = inhibition, % at 10 µM. 360,000 compounds, 3.2% hits; in the data active = activity change below about -30%
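HEK293 T-REx cells expressing inducible, force-coupled D1 receptor; no-wash Ca dye, 30–90 min RT. Cmpd → 180 s read at 1 Hz → EC80 DA → 180 s read.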
D1 agonist – activates the human D1 dopamine receptor | HEK293 T-REx D1 cells, calcium flux, agonist mode | activation, % at 2 µM | 360,000 compounds, 1% hits | AID 504660; in the data active = activation above about 30%
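Inducible HEK293 T-REx D1 cells, force-coupled to calcium signalling, were plated at 4000 cells/well with tetracycline and held overnight at 30 C. After no-wash calcium dye loading, compound-evoked calcium rise over 180 s flagged agonists.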
D3 antag – blocks the human D3 dopamine receptor. P35462. D3R cells, DiscoveRx beta-arrestin luminescence, antagonist mode; stronger effect = lower value. max response, negative = inhibition, %. 360,000 compounds, 2.5% hits; in the data active = max response below about -50%; inconclusive = no clear call, values can overlap the other calls
Target sequence (P35462 whole entry, looked up): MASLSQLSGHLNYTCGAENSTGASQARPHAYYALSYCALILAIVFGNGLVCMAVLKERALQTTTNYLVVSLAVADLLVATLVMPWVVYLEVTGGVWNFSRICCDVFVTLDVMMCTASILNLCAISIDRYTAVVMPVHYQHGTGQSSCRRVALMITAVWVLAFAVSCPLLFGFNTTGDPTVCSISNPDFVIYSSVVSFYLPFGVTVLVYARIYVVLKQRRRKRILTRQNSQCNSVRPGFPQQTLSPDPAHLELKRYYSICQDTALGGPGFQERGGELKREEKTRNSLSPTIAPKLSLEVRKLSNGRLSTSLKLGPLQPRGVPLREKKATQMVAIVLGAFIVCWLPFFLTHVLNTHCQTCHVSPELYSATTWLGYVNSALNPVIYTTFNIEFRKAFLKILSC
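Cells plated overnight at 1500 cells/well, then exposed to library compounds with dopamine controls for 90 minutes at 37 degrees C. DiscoveRx reagent added for 30–60 minutes at room temperature; luminescence read, quantitative HTS format.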
DRD3 agonist – D3 dopamine receptor (human) agonism; D3R DiscoveRx beta-arrestin cells, luminescence, 90 min; 410,000 compounds, 0.58% hits; max activation, %; in the data active = max activation above about 30%
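Agonist-mode cell screen: cells plated at 1500/well and incubated overnight at 37 °C, then exposed to library compounds for 90 min at 37 °C. Detection reagent was added for 30–60 min at room temperature, and luminescence was read.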
Chronic BCR inh – inhibitors of chronic active B-cell receptor signaling. ABC-DLBCL IkBa-CBG/CBR reporter, luminescence ratio, 4 h. Potency, µM (titrated, usually from 46.1 µM), most hits filed as inhibitors. 340,000 compounds, 0.05% hits. AID 493014; active = well fitted inhibition curve with a large enough effect in the signal ratio, with a control signal flat, not every such curve was filed as active; inconclusive = small, poorly fitted or top-dose-only effect, or effect the other way, or a change in a side signal; the % refers to the signal ratio
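Doxycycline induced both beetle luciferases in TMD8 lymphoma cells; IKK-driven degradation limits the IkappaBalpha-fused green signal, while red luminescence normalises for cell number and nonspecific effects. Compounds tested up to 46 uM, 4 hrs.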
D1 PAM – potentiators of human D1 dopamine receptor; potentiation, % at 10 µM; 360,000 compounds, 0.036% hits; AID 504651; HEK293 TREx D1 cells, calcium flux, dopamine EC20 potentiation; P21728; in the data active = potentiation above about 30%
Numbers stand for hits; . = inactive; ? = inconclusive; / = no result shown.

SMILES | D1 antagonist | D1 agonist | D3 antag | DRD3 agonist | Chronic BCR inh | D1 PAM
Cc1ccc(NC(=O)Cn2c(=O)n(CCC(=O)NCc3ccc4c(c3)OCO4)c(=O)c3sccc32)c(C)c1 | -34 | . | / | . | / | .
CCCn1nc2cc(C(=O)NC3CCCc4ccccc43)ccc2c1OCC (centres undefined) | . | . | . | . | . | .
O=C1/C(=C\c2c(NCCOCCO)nc3ccccn3c2=O)SC(=S)N1Cc1ccco1 | . | 138 | . | . | . | .
O=C1C(=O)N(Cc2ccco2)C(c2cccc(Cl)c2)/C1=C(\O)c1ccc2c(c1)OCCO2 (centres undefined) | -53 | . | . | . | . | .
N/C(=N\O)c1ccc(N2CCN(c3ncccc3C(F)(F)F)CC2)nc1 | . | . | . | 31 | . | .
CCCCn1c(NC(=S)Nc2ccccc2)nc2ccccc21 | . | . | . | 32 | ? | .
Cc1ccc(OCCCCn2cnc3ccccc32)cc1 | -37 | . | . | . | ? | .
O=S(=O)(Nc1ccccc1F)c1cccc(NC(=S)NCCN2CCOCC2)c1 | / | / | . | . | . | /
CCc1ccccc1NC(=O)c1cc(S(=O)(=O)N2CCC(C)CC2)cn1C | . | . | / | 62 | / | .
CCOC(=O)N1CCC(N2CCN(S(=O)(=O)CC)CC2)CC1 | . | . | -133 | . | . | .
O=C(CSc1nc2ccccc2[nH]1)N1CCCCC1 | . | . | -96 | . | ? | .
COc1ccc(-n2cc(C(=O)Nc3cc(F)ccc3F)c3ccccc3c2=O)cc1 | . | . | / | . | / | .
Cc1noc(C)c1COc1ccccc1C(=O)N(C)Cc1ccc(C(C)(C)C)cc1 | -36 | . | . | . | ? | .
O=C(CC(NCc1cccnc1)C(=O)O)Nc1ccc(F)cc1 (centres undefined) | . | . | / | . | / | .
COc1ccc2c(Sc3ccccc3)c(C(=O)NCc3cc(Br)ccc3OC)[nH]c2c1 | . | . | / | . | / | .
CCCc1cc(C(=O)N2CCN(c3ccccc3C)CC2)cs1 | -43 | . | . | . | ? | .
O=C(NCc1cccc(Cl)c1)C1CCCN(c2nn3cc(-c4ccc(F)cc4)nc3s2)C1 (centres undefined) | . | . | / | . | / | .
CCN1CCN(c2ccc(S(=O)(=O)N3CCCCC3)cc2NC(=O)COc2cc(C)ccc2Cl)CC1 | . | . | . | . | ? | .
COC(=O)c1ccc2nc(-c3ccc(F)cc3)c(Cc3ccsc3)n2c1 | / | / | . | . | / | /
COc1ccc(C(C)(O)c2nc(/C=C/c3ccccc3)cs2)cc1 (centres undefined) | / | / | -78 | . | / | /
COc1cc(-c2nnc(-c3ccc(S(=O)(=O)c4ccccc4)cc3)o2)cc(OC)c1OC | -31 | . | . | . | . | .
CCN(CC)CCCNC(=O)c1cn(CC)c2ccc(S(=O)(=O)N3CCC(C)CC3)cc2c1=O | . | . | / | . | / | .
CCN(C(=O)CCS(=O)(=O)c1cc2[nH]c(=O)c(=O)[nH]c2cc1C)c1ccccc1 | -79.7 | . | / | . | / | .
OC(COc1ccc(CNCCc2ccc(C(F)(F)F)cc2)cc1)CN1CCCCC1 (centres undefined) | -38 | 35 | ? | . | ? | .
CCOC(=O)Cn1c(=O)n(C2CCCCC2)c2nc(-c3ccccc3Cl)nc(C(N)=O)c21 | . | . | / | . | / | .
SMILES | D1 antagonist | D1 agonist | D3 antag | DRD3 agonist | Chronic BCR inh | D1 PAM
CC(=O)Nc1cccc(C(=O)OCC(=O)NC(=O)NC2CCCC2)c1 | / | / | . | . | / | /
CC(C)(C)c1ccc(CN2CCN(C(c3ccccc3)c3ccc(Cl)cc3)CC2)cc1 (centres undefined) | / | / | / | . | / | /
COc1ccc(Cl)cc1NC(=O)c1cc(=O)c2cc(C)cc(C)c2o1 | . | . | / | . | / | .
Cc1cccc(C)c1NC(=O)c1cccnc1 | . | . | . | . | . | .
COc1ccc(S(=O)(=O)c2c(Nc3ccc(F)cc3)sc(C(=O)c3ccc4c(c3)OCO4)c2N)cc1 | . | 43 | / | . | / | .
N=c1ncn(CC(O)CN2CCOCC2)c2nc(N3CCOCC3)[nH]c12 (centres undefined) | -58 | . | . | . | . | .
CC1=NN(C(N)=S)C(=O)C1N=Nc1ccc(O)cc1 (centres undefined) | . | . | -66.2 | . | ? | .
CN(C)c1ncnc2c1ncn2[C@H]1CN(Cc2ccc(-c3ccccc3)cc2)C[C@@H](CO)O1 | / | / | . | . | / | /
CSc1ccccc1OCc1cc(C(=O)N2CCC(Oc3cccnc3)CC2)no1 | -45.8 | . | / | / | ? | .
O=C(CCc1nc(-c2cccs2)no1)Nc1cccc([N+](=O)[O-])c1 | -34 | . | / | . | / | .
CC(=O)Cn1ncc(N2CCCCC2)c(Cl)c1=O | . | . | . | . | . | .
CCOC(=O)c1cnc2ccc(OC)cc2c1Nc1cccc(C(C)=O)c1 | . | . | / | . | / | .
CC1=C(C(=O)N2CCOCC2)CC(CC(=O)NCCN2CCOCC2)C(=O)N1Cc1ccccc1 (centres undefined) | / | / | . | . | / | /
CCN(CC)c1nn2c(=O)c(C(=O)NCc3ccc(F)cc3)cnc2s1 | . | . | / | . | / | .
CCn1nc(-c2ccccc2)c(-c2ccccc2)c(C(=O)Nc2ccc(S(N)(=O)=O)cc2)c1=O | . | . | / | . | / | .
CCc1ccccc1OCCCCN1CCCCC1 | -56 | . | -87 | . | . | .
COc1cc2c(cc1OC)C(CNC(=O)C=Cc1cc(OC)c(OC)c(OC)c1)C2 (centres undefined) | / | / | . | . | / | /
Cc1ccc(Sc2ccc(/C=N/O)cc2[N+](=O)[O-])cc1 | . | . | -69.3 | . | / | .
CN(C)C(CNC(=O)c1cccc(S(=O)(=O)N2CCN(c3ccccc3)CC2)c1)c1ccccc1 (centres undefined) | / | / | -71.2 | . | / | /
COc1ccc(C(=O)/C=C/C(=O)N(Cc2ccc(F)cc2)C(C(=O)NC2CCCCC2)c2ccncc2)c(O)c1 (centres undefined) | -31 | . | . | . | ? | .
Cc1cc2c(s1)c1cnn(Cc3ccc(Br)cc3)c(=O)c1n2C | . | . | / | / | / | .
O=C(CCNC(=O)Cn1cnc2ccccc2c1=O)NCC1COc2ccccc2O1 (centres undefined) | . | . | -58 | . | . | .
COc1ccccc1/C=C/C=C1\Oc2c(ccc(O)c2CN(C)C)C1=O | . | 103.3 | ? | . | ? | .
Fc1c(F)c(C(F)(F)F)c(F)c(F)c1N/N=C\c1cccs1 | -33.9 | . | . | . | ? | .
O=C(Cn1cc(COc2ccc(Br)cc2)nn1)c1ccc(O)cc1 | / | / | . | . | / | /
SMILES | D1 antagonist | D1 agonist | D3 antag | DRD3 agonist | Chronic BCR inh | D1 PAM
O=C(CCNC(=O)c1ccc(Cl)cc1)Nc1ccc(F)cc1F | -46.9 | . | . | . | . | .
NC[C@H]1O[C@H](O[C@H]2[C@H](O[C@@H]3O[C@H](CO)[C@@H](O)[C@H]3O)C(O)[C@H](N)C[C@@H]2N)[C@H](N)[C@@H](O)[C@@H]1O (some centres undefined) | / | / | / | . | / | /
CCCOC(=O)c1c(NC(=O)/C=C/c2cnn(C)c2C)sc(C(=O)OC)c1C | . | . | -77 | . | . | .
Cn1cccc1/C=C1\CCC/C(=C\c2cccn2C)C1=O | -32 | 139 | . | . | ? | .
CC(=O)Nc1ccc2nc3c(=O)[nH]c(=O)[nH]c3nc2c1 | . | . | / | / | / | .
CN(C)C(=O)c1cccc(-c2cccc(-c3nc(C(=O)NCc4ccccc4)cc4c3[C@H](CCO)N(S(=O)C(C)(C)C)C4)c2)c1 (some centres undefined) | / | / | . | . | / | /
COc1ccc(C(C)C)cc1-c1cccc2nncn12 | / | / | . | . | / | /
COc1c(OC2OC(C(=O)O)C(O)C(O)C2O)cc(O)c2c(=O)cc(-c3ccccc3)oc12 (centres undefined) | . | . | . | . | . | .
O=C(Nc1ccc(Cl)cc1)N1CCC(c2nc(-c3ccc(F)cc3)no2)CC1 | -49.9 | . | . | . | ? | .
Cc1ccccc1-c1noc(-c2ccc(O)cc2)n1 | -41 | 68 | . | . | . | .
